# ± gives the standard deviation of the averaged measurements.
# Tested on: CLZ3 (HCA2 human fibroblast dual HR-NHEJ reporter)
# Test: HR repair efficiency (tdTomato+ cells) relative to control (log10 fold); higher = more homologous recombination
# Conditions: 5 µM; doxycycline 0.5 ug/mL
# 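Also: compound given one day before doxycycline, which switches on I-SceI endonuclease expression to create double-strand breaks within the integrated reporter.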
row,Compound,HR repair efficiency (log10)
1,COc1c(O)cc2occ(-c3ccc(O)cc3)c(=O)c2c1O [Tectorigenin],-0.129
2,OC[C@H]1O[C@@H](Oc2cc(O)cc(/C=C/c3ccc(O[C@@H]4O[C@H](CO)[C@@H](O)[C@H](O)[C@H]4O)cc3O)c2)[C@H](O)[C@@H](O)[C@@H]1O [Mulberroside A],0.234
3,Nc1ncnc2c1ncn2[C@@H]1O[C@H](CO)C[C@H]1O [Cordycepin],-0.139
4,COc1cc(O)cc(O)c1C(=O)/C=C/c1ccccc1 [Cardamonin],-0.195
5,C[C@@H]1CC[C@@]2(OC1)O[C@H]1C[C@H]3[C@@H]4CC=C5C[C@@H](O[C@@H]6O[C@H](CO)[C@@H](O)[C@H](O)[C@H]6O)CC[C@]5(C)[C@H]4CC[C@]3(C)[C@H]1[C@@H]2C [Diosgenin glucoside],0.0102
6,C[C@@H]1O[C@@H](OC[C@H]2O[C@@H](OCCc3ccc(O)c(O)c3)[C@H](O)[C@@H](O[C@@H]3O[C@@H](C)[C@H](O)[C@@H](O)[C@H]3O)[C@@H]2OC(=O)/C=C/c2ccc(O)c(O)c2)[C@H](O)[C@H](O)[C@H]1O [Poliumoside],0.0718
7,c1cc2c(c3c1CC1c4cc5c(cc4CCN1C3)OCO5)OCO2 (stereo not given) [Tetrahydrocoptisine],-0.0746
8,C[C@@H]1O[C@@H](O[C@@H]2[C@@H](O)[C@H](OCCc3ccc(O)c(O)c3)O[C@H](COC(=O)/C=C/c3ccc(O)c(O)c3)[C@H]2O)[C@H](O)[C@H](O)[C@H]1O [Isoacteoside],0.017
9,CC(=O)O[C@H]1CC(=O)OC(C)(C)[C@@H]2CC(=O)[C@]3(C)[C@H](CC[C@@]4(C)[C@@H](c5ccoc5)OC(=O)[C@H]5O[C@]543)[C@@]12C [Nomilin],-0.226
10,CO[C@H]1O[C@@H]2O[C@@]3(C)CC[C@H]4[C@H](C)CC[C@@H]([C@H]1C)[C@@]24OO3 [Artemether],0.186
11,C[C@@H]1C(=O)O[C@H]2C[C@@]34O[C@@H]5OC(=O)[C@H](O)[C@@]56[C@H](C(C)(C)C)[C@H](O)C(OC3=O)[C@]64[C@]21O (stereo not given in full) [Ginkgolide J],0.076
12,O[C@@H]1[C@@H](O)[C@@H](OC/C=C/c2ccccc2)O[C@H](CO[C@@H]2OC[C@H](O)[C@H](O)[C@H]2O)[C@H]1O [Rosavin],0.148
13,CC(=O)S[C@@H]1CC2=CC(=O)CC[C@]2(C)[C@H]2CC[C@@]3(C)[C@@H](CC[C@@]34CCC(=O)O4)[C@H]12 [Spironolactone],-0.0059
14,OCc1ccccc1O[C@@H]1O[C@H](CO)[C@@H](O)[C@H](O)[C@H]1O [Salicoside],0.251
15,COc1cc(/C=C/C(=O)O)ccc1O [Ferulaic Acid],-0.0235
16,Cc1cc(O)c(C(=O)CCC(C)C)c(=O)o1 [Pogostone],-0.0091
17,"O=C(/C=C/c1ccc(O)c(O)c1)O[C@@H]1C[C@@](OC(=O)/C=C/c2ccc(O)c(O)c2)(C(=O)O)C[C@@H](O)[C@@H]1O [Cynarin (1,5-Di-O-caffeoylquinic acid)]",0.0943
18,O=C1c2c(O)cccc2C([C@@H]2O[C@H](CO)[C@@H](O)[C@H](O)[C@H]2O)c2cc(CO)cc(O)c21 (stereo not given in full) [Barbaloin],0.119
19,CC1(C)[C@@H](O[C@H]2O[C@H](C(=O)O)[C@@H](O)[C@H](O)[C@H]2O[C@@H]2O[C@H](C(=O)O)[C@@H](O)[C@H](O)[C@H]2O)CC[C@]2(C)[C@H]3C(=O)C=C4[C@@H]5C[C@@](C)(C(=O)O)CC[C@]5(C)CC[C@@]4(C)[C@]3(C)CC[C@@H]12 [Glycyrrhizic acid],-0.0143
20,C/C=C\c1ccc(OC)cc1 [cis-Anethol],0.0605
21,OC[C@H]1O[C@@H](O[C@@H]2OC=C[C@H]3[C@H](O)[C@@H]4O[C@]4(CO)[C@@H]23)[C@H](O)[C@@H](O)[C@@H]1O [Catalpol],0.00259
22,CC(C)=CCC/C(C)=C/C=C/C(C)=C/C=C/C(C)=C/C=C/C=C(C)/C=C/C=C(C)/C=C/C=C(\C)CCC=C(C)C [Lycopene],0.0372
23,O=C(O)c1ccccc1O [Salicylic acid],0.0351
24,O=c1cc(-c2ccc(O)cc2)oc2cc(O)c([C@@H]3O[C@H](CO)[C@@H](O)[C@H](O)[C@H]3O)c(O)c12 [Isovitexin],0.0479
25,COc1cc([C@@H]2[C@H]3CO[C@@]4(O)C(=O)[C@@H]2C=C([C@H]2Oc5cc(O)cc(O)c5C(=O)[C@@H]2O)[C@@H]34)ccc1O [Silydianin],0.076 ± 0.0068
26,OC[C@H]1O[C@@H](Oc2ccc(O)cc2)[C@H](O)[C@@H](O)[C@@H]1O [Arbutin],0.0689
27,O=C1c2ccccc2C(=O)c2c1cc(O)c(CO)c2O [Lucidin],0.258
28,COc1ccc(CCC(=O)c2c(O)cc(OC3OC(CO)C(O)C(O)C3OC3OC(C)C(O)C(O)C3O)cc2O)cc1O (stereo not given) [Neosperidin Dihydrochalcone],0.0209
29,COc1ccc2c(c1OC)CN(C)CCc1cc3c(cc1C(=O)C2)OCO3 [Allocryptopine],0.04
30,COc1c2c(cc3oc(CO)cc(=O)c13)O[C@H](C(C)(C)O)C2 [Cimifugin],-0.0036
